Results on 15 compounds are retold here after PubChem BioAssay.

Structures are written as SMILES. For part of these data: Potency and affinity values are given separately. Calls of active or inactive are those of the source.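 The calls were made as follows, unless noted: active = fitted half-maximal concentration within 10 nM to 100 µM, steepness 0.5 to 2, significant signal drop, low assay interference; inactive = the rest.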

Experiment [1] addresses Cell division control protein 42 homolog (Homo sapiens) (UniProt P60953). Nature of the experiment: activated mutant Cdc42 GTP-binding inhibitors, dose response, biochemical, multiplex bead flow cytometry, Bodipy-FL-GTP (AID 1333;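 active = fitted half-maximal concentration within the tested dose range, moderate curve steepness, a statistically real signal drop, and little compound fluorescence or tag-binding interference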).
Experiment [2] has the same target. Nature of the experiment: wildtype Cdc42 GTP-binding inhibitors, dose response, biochemical, multiplex bead flow cytometry, Bodipy-FL-GTP (AID 1334;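 active = fitted half-maximal concentration within the tested range, moderate curve steepness, significant signal drop, and little compound fluorescence or bead-linkage interference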). As to conditions: bead-based flow cytometry, Bodipy-FL-GTP binding to GST-Cdc42; at 100 µM (top of the series) unless noted. Background: Flow cytometry measures light scatter and fluorescence of single cells or particles in a stream.

For experiment [3], the target named is GTPase HRas (Homo sapiens) (UniProt P01112). As to the kind of experiment: inhibitors of GTP binding to wildtype Ras, dose response, biochemical, multiplex bead flow cytometry (AID 1335). The following applies: bead-based flow cytometry, Bodipy-GTP binding to GST-Ras; at 100 µM (top of the series) unless noted.
Experiment [4] relates to Ras-related protein Rab-7a (dog), GTP binding. As to the kind of experiment: Rab7 GTP binding inhibitors, potency, dose response, biochemical, wildtype, multiplex bead flow cytometry (AID 1336; call rule not given here).
The target of experiment [5] is Ras-related C3 botulinum toxin substrate 1 (Homo sapiens) (UniProt P63000). Nature of the experiment: wildtype Rac1 GTP binding inhibitors, dose response, biochemical, multiplex bead flow cytometry (AID 1340;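 active = dose curve with midpoint inside tested range, moderate steepness, plateau gap beyond fit error, low compound glow and bead-link interference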). The following applies: GST-Rac1 beads, Bodipy-FL-GTP binding; at 100 µM (top of the series) unless noted.
Experiment [6] concerns the target GTPase HRas (Homo sapiens) (UniProt P01112). Nature of the experiment: activated Ras mutant GTP binding inhibitors, dose response, biochemical, multiplex bead flow cytometry (AID 1341;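 active = dose-response curve with midpoint inside the tested range, moderate steepness, significant amplitude and little compound fluorescence or bead-attachment interference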;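 also: GST-tagged constitutively activated Ras mutant immobilized on beads and multiplexed with other GTPases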).

Cell division control protein 42 homolog (Homo sapiens), sequence (P60953 whole entry, looked up): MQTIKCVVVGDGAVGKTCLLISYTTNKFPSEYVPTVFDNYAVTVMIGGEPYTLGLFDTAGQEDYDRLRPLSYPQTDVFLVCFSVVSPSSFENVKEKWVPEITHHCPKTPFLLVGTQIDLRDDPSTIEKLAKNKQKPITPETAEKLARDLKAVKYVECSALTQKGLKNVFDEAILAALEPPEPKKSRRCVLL
GTPase HRas (Homo sapiens), sequence (P01112 whole entry, looked up): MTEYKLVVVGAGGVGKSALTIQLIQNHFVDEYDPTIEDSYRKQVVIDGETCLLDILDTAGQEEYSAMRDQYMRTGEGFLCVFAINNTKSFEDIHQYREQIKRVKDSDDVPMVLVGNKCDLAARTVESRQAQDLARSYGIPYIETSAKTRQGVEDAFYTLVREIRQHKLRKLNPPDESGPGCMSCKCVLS

On to `Cc1ccc(C(C)C)c(OCCSc2nc3ccccc3n2CC(=O)O)c1`, for which the compound was called inactive in experiment [1], in experiment [4] and in experiment [6]. Also, the fluorescence, percent of control (lower = inhibition) in experiment [2] was 56.7%. This compound also came in with a GTP binding, percent of control in experiment [3] of 86.4%. Also, the GTP binding signal, raw median fluorescence (lower = inhibition) (MCF (arbitrary fluorescence units)) in experiment [5] was 32.1.

In the case of `COc1cccc(Nc2c(F)c(F)c(F)c(F)c2C(=O)O)c1`, the compound was classed as inactive in experiment [1], in experiment [4] and in experiment [6]. In addition, in experiment [2], the fluorescence, percent of control (lower = inhibition) amounted to 53.4%. The GTP binding, percent of control in experiment [3] amounted to 60.7%. In addition, the GTP binding signal, raw median fluorescence (lower = inhibition) (MCF (arbitrary fluorescence units)) in experiment [5] is 0.

As to `Cc1ccc(COc2ccsc2C(=O)O)cc1`, the result in experiment [1], in experiment [4] and in experiment [6] was inactive. In addition, the fluorescence, percent of control (lower = inhibition) in experiment [2] amounted to 99.7%. In experiment [3], the GTP binding, percent of control is 115%. In experiment [5], the GTP binding signal, raw median fluorescence (lower = inhibition) (MCF (arbitrary fluorescence units)) is 82.4.

As to `CCOC(=O)c1c(CSc2ccccc2)n(C)c2cc(Br)c(OCC(O)CNC(CO)(CO)CO)cc12` (stereo not given), the call in experiment [1], in experiment [4] and in experiment [6] was inactive. For the same compound, the fluorescence, percent of control (lower = inhibition) in experiment [2] was 94.1%. The GTP binding, percent of control in experiment [3] was 147%. This compound also registered a GTP binding signal, raw median fluorescence (lower = inhibition) (MCF (arbitrary fluorescence units)) in experiment [5] of 320.

Consider `CCOC(=O)Cn1c(=O)c2c(nc(N3CCCCC3)n2C)n(C)c1=O`, for which the compound was called inactive in experiment [1], in experiment [4] and in experiment [6]. In experiment [2], the fluorescence, percent of control (lower = inhibition) came to 52.2%. The compound further yielded a GTP binding, percent of control in experiment [3] of 63.3%. This compound also returned a GTP binding signal, raw median fluorescence (lower = inhibition) (MCF (arbitrary fluorescence units)) in experiment [5] of 168.

As to `COc1cc2nc(/C=C/c3ccc(N(C)C)cc3)sc2cc1SC`, the result in experiment [1], in experiment [4] and in experiment [6] was inactive. For the same compound, in experiment [2], the fluorescence, percent of control (lower = inhibition) came to 121%. Also, the GTP binding, percent of control in experiment [3] was 122%. This compound also gave a GTP binding signal, raw median fluorescence (lower = inhibition) (MCF (arbitrary fluorescence units)) in experiment [5] of 238.

For `NS(=O)(=O)c1cccnc1Nc1c(Cl)cccc1Cl`, the compound was called inactive in experiment [1], in experiment [4] and in experiment [6]. In experiment [2], the fluorescence, percent of control (lower = inhibition) was 90.6%. The compound also returned a GTP binding, percent of control in experiment [3] of 152%. For the same compound, the GTP binding signal, raw median fluorescence (lower = inhibition) (MCF (arbitrary fluorescence units)) in experiment [5] amounted to 187.

For the compound `Cc1ccccc1OCCn1cc(C(=O)O)c2ccccc21`, the outcome in experiment [1], in experiment [4] and in experiment [6] was inactive. Also, the fluorescence, percent of control (lower = inhibition) in experiment [2] is 96.9%. Moreover, in experiment [3], the GTP binding, percent of control stood at 131%. The same compound showed a GTP binding signal, raw median fluorescence (lower = inhibition) (MCF (arbitrary fluorescence units)) in experiment [5] of 83.8.

With `CC(C)(C)C(=O)OCC1OC(n2cnc(C(N)=O)n2)C(O)C1O` (stereo not given), the call in experiment [1], in experiment [4] and in experiment [6] was inactive. Moreover, in experiment [2], the fluorescence, percent of control (lower = inhibition) was determined as 35.8%. In experiment [3], the GTP binding, percent of control was found to be 81.6%. Also, the GTP binding signal, raw median fluorescence (lower = inhibition) (MCF (arbitrary fluorescence units)) in experiment [5] came to 266.

With `CCOC(=O)Cc1csc(NC(=O)CSc2nc(-c3ccccc3)c(C#N)c(=O)[nH]2)n1`, the call in experiment [1], in experiment [4] and in experiment [6] was inactive. The fluorescence, percent of control (lower = inhibition) in experiment [2] was 29.4%. The compound further yielded a GTP binding, percent of control in experiment [3] of 76.1%. This compound returned a GTP binding signal, raw median fluorescence (lower = inhibition) (MCF (arbitrary fluorescence units)) in experiment [5] of 218.

Take `O=C(/C=C/c1ccccc1)NC(NC(=S)Nc1ccc(C(=O)O)cc1)C(Cl)(Cl)Cl` (stereo not given): the outcome in experiment [1], in experiment [4] and in experiment [6] was inactive. Also, the fluorescence, percent of control (lower = inhibition) in experiment [2] came out at 35.2%. In experiment [3], this compound yielded a GTP binding, percent of control of 78.3%. Also, the GTP binding signal, raw median fluorescence (lower = inhibition) (MCF (arbitrary fluorescence units)) in experiment [5] was 178.

In the case of `COc1ccc(OCCSc2nc3nc(C)cc(C)n3n2)cc1`, the outcome in experiment [1], in experiment [4] and in experiment [6] was inactive. The fluorescence, percent of control (lower = inhibition) in experiment [2] is 45.5%. This compound also came in with a GTP binding, percent of control in experiment [3] of 87.4%. This compound yielded a GTP binding signal, raw median fluorescence (lower = inhibition) (MCF (arbitrary fluorescence units)) in experiment [5] of 178.

On to `COc1cccc(N2CCN(C(=O)CCCCCNc3nc(=S)[nH]c4ccccc34)CC2)c1`, for which the compound was classed as inactive in experiment [1], in experiment [4] and in experiment [6]. Also, the fluorescence, percent of control (lower = inhibition) in experiment [2] was found to be 38.1%. The compound also yielded a GTP binding, percent of control in experiment [3] of 79.5%. Also, the GTP binding signal, raw median fluorescence (lower = inhibition) (MCF (arbitrary fluorescence units)) in experiment [5] turned out to be 264.

Consider `O=C(N/N=C/c1ccc([N+](=O)[O-])o1)c1cn(-c2ccccc2)nc1-c1ccc(Cl)cc1`, for which the result in experiment [1], in experiment [4] and in experiment [6] was inactive. Besides, in experiment [2], the fluorescence, percent of control (lower = inhibition) amounted to 31.7%. The compound also displayed a GTP binding, percent of control in experiment [3] of 77%. This compound also registered a GTP binding signal, raw median fluorescence (lower = inhibition) (MCF (arbitrary fluorescence units)) in experiment [5] of 207.

Regarding `Cc1ccc(OCc2ccc(C(=O)Nc3nc4ccccc4n3Cc3ccccc3)o2)c([N+](=O)[O-])c1`, the result in experiment [1], in experiment [4] and in experiment [6] was inactive. Moreover, in experiment [2], the fluorescence, percent of control (lower = inhibition) is 48.5%. In experiment [3], the GTP binding, percent of control turned out to be 60.3%. The compound also returned a GTP binding signal, raw median fluorescence (lower = inhibition) (MCF (arbitrary fluorescence units)) in experiment [5] of 193.
